A selection: hits, their analogues and other compounds. The true share with any hit is near 1.3%.
cardiac RTF act – cardiac RTF calcium sensitivity activators, primary screen, biochemical, IANBD-TnC fluorescence, EC20 calcium; activation, % at 7.2 µM; IANBD-labeled TnC RTF fluorescence at EC20 calcium; 0% EC20 calcium, 100% full calcium; Troponin I, cardiac muscle (Homo sapiens) + Troponin T, cardiac muscle (Homo sapiens) + …; AID 493008, 2010; 0.24% of 340,000 active;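 active means activation above the mean over all tested compounds plus 3 SD, cut at about 30% in these data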;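 further: rise in fluorescence read as greater calcium sensitivity of cardiac thin filaments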
CRFBP-R2 block – antagonists of CRF-BP/CRF-R2 complex, primary screen, cell-based, HEK293, calcium dye fluorescence, uHTS. CRF-induced calcium fluorescence. inhibition, % at 11.8 µM. 0.59% of 350,000 active. AID 588475, 2011;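 active means inhibition of the ligand-induced calcium signal above about 50% at the single tested concentration, limit read from the data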
CRFBP-R2 agonist – agonists of CRF-BP/CRF-R2 complex, primary screen, cell-based, HEK293, calcium dye fluorescence, uHTS; activation, % at 13.2 µM; CRF-binding protein / CRF receptor 2 complex (human); calcium dye fluorescence (FLIPR); percent of saturating CRF peptide response; AID 588473, 2011; 0.46% of 350,000 active;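 active means activation of at least 50%, plus an integration ratio under a set limit after plate pattern correction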;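 further: plate controls were neutral control wells without compound for no effect and CRF at EC100 for full effect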
LANA DNA inh – inhibitors of KSHV C-LANA binding to DNA, primary screen, biochemical, fluorescence polarization, FAM-LBS DNA, MBP-C-LANA, single point; Kaposi's sarcoma herpesvirus LANA C-terminal domain (residues 932-1162) DNA binding; inhibition, % at 9 µM; 0.078% of 340,000 active; AID 504423, 2011;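 active means highest replicate inhibition at or above 60% at 9 µM, even if other replicates fall short; inactive means all replicates below 60% inhibition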;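 further: 0% = neutral control wells and 100% = 4 µM acridine orange control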
Keap1-Nrf2 PPI – Keap1-Nrf2 protein-protein interaction inhibitors, primary screen, biochemical, fluorescence polarization, single point; inhibition, % at 9.4 µM; Kelch-like ECH-associated protein 1 (Homo sapiens), Q14145; Keap1 Kelch-Nrf2 peptide fluorescence polarization, 1536-well; 0.15% of 340,000 active; in the data active means inhibition above about 12%; inconclusive means no clear call, values can overlap the other calls; inactive means below about 7.3%;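 further: human Keap1 Kelch domain with fluorescein labeled Nrf2 9mer peptide probe; 0% = neutral control wells and 100% = peptide positive control; higher means more block of Keap1 binding to Nrf2 peptide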
RTF Ca sens inh – cardiac RTF calcium sensitivity inhibitors, primary screen, biochemical, IANBD-TnC fluorescence, EC70 calcium. Troponin I, cardiac muscle (Homo sapiens) + Troponin T, cardiac muscle (Homo sapiens) + …. IANBD-labeled cardiac RTF, Ca2+ fluorescence. 0.12% of 340,000 active. inhibition, % at 7.15 µM;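 active means inhibition above the mean inhibition of all tested compounds plus 3 SD, cut at about 17% in these data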;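 further: assay run at fixed EC70 calcium of 1.6 mM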
Numbers without * were called inactive; ? = inconclusive; / = not tested or not shown; ! = not active in a repeat.

SMILES	cardiac RTF act	CRFBP-R2 block	CRFBP-R2 agonist	LANA DNA inh	Keap1-Nrf2 PPI	RTF Ca sens inh
Cc1cc(NC(=O)c2cc(S(=O)(=O)N3CCCCC3)ccc2C)no1	3	-10	-3	-1	-1	-12
COC(=O)CC(NC(=O)c1ccc(C)cc1)c1ccc2c(c1)OCO2 (centres undefined)	-2	107*	-7	2	1	4
CN(C)C=Nc1c(Br)cc(Br)c2nonc12	32*	-66	109*	-8	-40	-56
COc1ccccc1-n1cc(-c2ccc([N+](=O)[O-])cc2)[nH]c1=S	3	-2	0	0	-2	-3
O=C(Nc1ccc(O)cc1)c1ccc(NC(=O)c2cccs2)cc1	-5	11	1	0	4	1
Cc1ccc(NC(=O)COC(=O)c2ccco2)cc1	-4	-8	-1	0	-2	-1
CCN(CC)CCN(C(=O)c1ccc(N2C(=O)CCC2=O)cc1)c1nc2cc3c(cc2s1)OCCO3	2	0	0	-1	-4	7
Cc1ccc(N(Cc2ccc([N+](=O)[O-])cc2)C(=O)c2ccco2)cc1	5	62*	-4	-1	4	-2
CNc1nc2cc([N+](=O)[O-])c([N+](=O)[O-])cc2nc1NC	1	66*	65*	1	2	4
CC(=O)Nc1ccc(OCC(O)CN2C(C)CCCC2C)cc1 (centres undefined)	0	18	0	-1	-2	14
CCOC(=O)C1=C(C)NC(SCC(=O)OC)=C(C#N)C1c1ccc(C(=O)OC)cc1 (centres undefined)	2	55*!	-1	0	-1	-7
Cc1cc(C)nc(SCC(=O)NC(=O)c2ccccc2O)n1	39*	-11	0	1	-28	-6
CCN(CC)C(=O)Cc1ccccc1	1	0	5	-1	0	1
CCNC(=S)N(CCc1ccc(S(N)(=O)=O)cc1)C1CC(=O)N(c2ccccc2)C1=O (centres undefined)	-1	-95	97*	0	-2	-1
CCN(CC)c1ccc2c(C)cc(=O)oc2c1	4	1	-5	-2	-3	4
CCN(CC)C(=O)[C@H]1C[C@H](CC(=O)NC/C=C(\C)CCC=C(C)C)C(=O)N2CCc3c([nH]c4cc(CCC(=O)N(C)C)ccc34)[C@]12C	-8	67*	0	1	-2	-2
c1ccc(CSCc2cn3ccccc3n2)cc1	-1	18	-1	1	2	1
CCN(c1ccccc1)S(=O)(=O)c1cc(NC(=O)CSc2n[nH]c(=O)[nH]c2=O)ccc1Cl	-4	111*	4	1	1	-10
COc1ccccc1NC(=O)/C(C#N)=C/c1cc([N+](=O)[O-])ccc1N1CCCC1	7	-43	92*	5	0	-3
Cc1cccc(NC(=O)c2sc(NC(=O)COc3ccccc3)c(C#N)c2C)c1C	0	19	7	1	3	6
N#CC(C#N)=C1C=CC=CN1/C(=C\c1ccco1)C(=O)c1ccc(Cl)cc1	1	-88	61*	0	-7	-20
Cc1ccccc1C1CC(=O)Oc2cc(O)ccc21 (centres undefined)	39*	-9	22	33	10	-63
O=C(N/N=C/c1ccc2c(c1)OCO2)c1ccc(COc2cccc3cccnc23)cc1	3	-4	-1	-1	-4	-4
O=C(N[C@@H](Cc1ccccc1)C(=O)N1CCN(S(=O)(=O)c2cccc(F)c2)CC1)c1ccco1	0	-3	1	0	-4	-17
CC1CCN(C(=O)C2CCN(S(=O)(=O)c3cccc4cccnc34)CC2)CC1	-1	-11	0	1	4	-9
CN1C(=O)/C(=C\c2ccc(N(C)C)cc2)OC1=S	46*	-187	211*	-2	-18	-132
COC(=O)C1=C(N)c2c(F)cccc2C1(C#N)c1ccccc1 (centres undefined)	2	58*	-2	1	2	-13

Source: PubChem
